# Reference: article PMC7862700, “An all-to-all approach to the identification of sequence-specific readers for epigenetic DNA modifications on cytosine”
# Legend:
# Assay in all cases: DAPPL (digital affinity profiling via proximity ligation, sequencing); 10 mM Tris-HCl pH 7.5, 50 mM NaCl, 1 mM DTT, 4% glycerol, room temperature, 30 min; GST-TFs on glutathione beads, 16-mer random dsDNA library, 0.1% formaldehyde crosslink after washing; high values mean tight binding
# FEV = biological target: T1, FEV (Homo sapiens, UniProt Q99581 1-238); conditions: protein: recombinant; tags: N-terminal GST; dsDNA, one strand shown
# T1 sequence: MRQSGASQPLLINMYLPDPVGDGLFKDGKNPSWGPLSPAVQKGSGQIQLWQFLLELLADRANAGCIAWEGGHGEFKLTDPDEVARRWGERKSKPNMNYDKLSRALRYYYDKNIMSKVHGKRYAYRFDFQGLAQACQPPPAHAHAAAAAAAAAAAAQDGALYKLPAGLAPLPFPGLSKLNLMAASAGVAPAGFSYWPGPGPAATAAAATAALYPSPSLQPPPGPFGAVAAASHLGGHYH
# In short: (§1)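 Sequencing on an Illumina NextSeq500 followed washing, crosslinking with 0.1% formaldehyde, proximity ligation (BsaI/T4 ligase, 1 h, 37 °C) and PCR amplification of pools that had been incubated for 30 min at room temperature with 200 nmole of a random double-stranded 16-mer DNA library in Tris/NaCl/DTT/glycerol buffer. Each pool held DNA-barcoded human transcription factors, expressed in yeast as GST fusions and captured on glutathione beads, plus a tag-only sample. Binding signal is a hexamer's read frequency for a factor divided by its frequency in the tag-only sample.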
# ETV5 = ETV5 (Homo sapiens, UniProt P41161 1-510); conditions: protein: recombinant; tags: N-terminal GST; dsDNA, one strand shown
# Chain of ETV5 (P41161 whole entry): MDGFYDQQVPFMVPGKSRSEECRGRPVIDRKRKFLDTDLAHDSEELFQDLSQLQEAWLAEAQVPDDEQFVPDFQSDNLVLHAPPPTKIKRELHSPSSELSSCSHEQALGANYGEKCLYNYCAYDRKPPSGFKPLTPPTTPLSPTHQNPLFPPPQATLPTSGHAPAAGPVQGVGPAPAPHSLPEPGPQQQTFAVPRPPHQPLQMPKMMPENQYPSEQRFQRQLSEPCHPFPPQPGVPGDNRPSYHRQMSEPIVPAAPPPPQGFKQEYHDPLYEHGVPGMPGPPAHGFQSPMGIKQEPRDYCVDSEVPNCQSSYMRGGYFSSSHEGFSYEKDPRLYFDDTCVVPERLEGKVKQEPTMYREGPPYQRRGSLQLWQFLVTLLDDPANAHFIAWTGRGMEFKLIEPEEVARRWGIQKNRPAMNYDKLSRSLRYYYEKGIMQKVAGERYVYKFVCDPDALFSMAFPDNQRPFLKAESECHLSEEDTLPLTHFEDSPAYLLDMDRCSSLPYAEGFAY
# In short: as §1
# HSF1 = HSF1 (Homo sapiens, UniProt Q00613 1-529); conditions: protein: recombinant; tags: N-terminal GST; chain copies: 3; dsDNA, one strand shown
# Chain of HSF1 (Q00613 whole entry): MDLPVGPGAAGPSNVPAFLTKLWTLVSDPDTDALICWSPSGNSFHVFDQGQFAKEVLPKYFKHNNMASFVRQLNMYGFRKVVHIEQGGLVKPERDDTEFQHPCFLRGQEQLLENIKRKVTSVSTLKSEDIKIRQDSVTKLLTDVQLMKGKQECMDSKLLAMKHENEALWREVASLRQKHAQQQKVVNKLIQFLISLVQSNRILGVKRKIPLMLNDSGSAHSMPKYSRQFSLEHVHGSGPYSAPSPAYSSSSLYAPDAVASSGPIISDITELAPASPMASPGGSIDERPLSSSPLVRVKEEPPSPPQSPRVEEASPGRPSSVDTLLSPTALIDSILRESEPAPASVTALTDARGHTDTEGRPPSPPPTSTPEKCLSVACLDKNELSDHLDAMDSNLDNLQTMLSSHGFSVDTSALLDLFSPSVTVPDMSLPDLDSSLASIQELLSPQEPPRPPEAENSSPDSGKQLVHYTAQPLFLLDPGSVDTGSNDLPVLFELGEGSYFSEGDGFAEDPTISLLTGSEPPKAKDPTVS
# In short: as §1
# SPIC = biological target: T2, SPIC (Homo sapiens, UniProt Q8N5J4 1-248); conditions: protein: recombinant; tags: N-terminal GST; dsDNA, one strand shown
# T2 sequence: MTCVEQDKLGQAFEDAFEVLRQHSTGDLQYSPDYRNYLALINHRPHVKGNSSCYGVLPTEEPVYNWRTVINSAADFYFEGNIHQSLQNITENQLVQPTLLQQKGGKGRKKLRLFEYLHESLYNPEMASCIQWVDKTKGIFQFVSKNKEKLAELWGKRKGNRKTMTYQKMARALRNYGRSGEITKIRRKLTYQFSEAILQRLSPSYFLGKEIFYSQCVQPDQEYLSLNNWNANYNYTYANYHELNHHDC
# In short: as §1
# ELF4 = ELF4 (Homo sapiens, UniProt Q99607 1-663); conditions: protein: recombinant; tags: N-terminal GST; dsDNA, one strand shown
# Chain of ELF4 (Q99607 whole entry): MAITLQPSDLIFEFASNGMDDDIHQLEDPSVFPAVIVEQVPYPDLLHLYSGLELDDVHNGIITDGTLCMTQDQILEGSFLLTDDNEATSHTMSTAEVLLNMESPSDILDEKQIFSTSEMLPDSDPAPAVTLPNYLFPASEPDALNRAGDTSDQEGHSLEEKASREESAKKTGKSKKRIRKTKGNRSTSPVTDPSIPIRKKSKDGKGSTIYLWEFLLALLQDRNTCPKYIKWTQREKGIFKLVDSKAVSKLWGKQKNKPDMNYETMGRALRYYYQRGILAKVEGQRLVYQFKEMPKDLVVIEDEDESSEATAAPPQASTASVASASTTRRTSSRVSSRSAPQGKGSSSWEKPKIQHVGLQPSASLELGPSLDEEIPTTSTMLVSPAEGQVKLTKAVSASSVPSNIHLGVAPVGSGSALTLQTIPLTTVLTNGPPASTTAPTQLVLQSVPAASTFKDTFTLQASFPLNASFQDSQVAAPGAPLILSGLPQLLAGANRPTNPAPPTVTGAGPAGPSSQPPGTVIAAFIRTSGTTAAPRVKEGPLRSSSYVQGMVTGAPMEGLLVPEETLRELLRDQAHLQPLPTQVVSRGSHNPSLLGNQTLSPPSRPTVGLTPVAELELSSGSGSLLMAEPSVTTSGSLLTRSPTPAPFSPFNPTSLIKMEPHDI
# In short: as §1
# ELK4 = biological target: T3, ELK4 (Homo sapiens, UniProt P28324-2 1-405); conditions: protein: recombinant; tags: N-terminal GST; dsDNA, one strand shown
# T3 sequence: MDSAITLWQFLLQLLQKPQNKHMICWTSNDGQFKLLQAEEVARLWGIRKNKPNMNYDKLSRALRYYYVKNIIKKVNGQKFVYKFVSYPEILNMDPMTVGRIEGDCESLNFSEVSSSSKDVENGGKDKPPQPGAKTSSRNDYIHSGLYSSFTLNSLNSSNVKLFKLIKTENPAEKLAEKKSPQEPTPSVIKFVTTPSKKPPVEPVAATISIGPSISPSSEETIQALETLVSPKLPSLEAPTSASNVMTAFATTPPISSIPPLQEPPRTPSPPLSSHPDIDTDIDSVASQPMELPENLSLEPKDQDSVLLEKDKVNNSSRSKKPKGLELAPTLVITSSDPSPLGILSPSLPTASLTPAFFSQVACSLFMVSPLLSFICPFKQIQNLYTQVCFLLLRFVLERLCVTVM
# In short: as §1
# ETV2 = biological target: T4, ETV2 (Homo sapiens, UniProt O00321 1-342); conditions: protein: recombinant; tags: N-terminal GST; dsDNA, one strand shown
# T4 sequence: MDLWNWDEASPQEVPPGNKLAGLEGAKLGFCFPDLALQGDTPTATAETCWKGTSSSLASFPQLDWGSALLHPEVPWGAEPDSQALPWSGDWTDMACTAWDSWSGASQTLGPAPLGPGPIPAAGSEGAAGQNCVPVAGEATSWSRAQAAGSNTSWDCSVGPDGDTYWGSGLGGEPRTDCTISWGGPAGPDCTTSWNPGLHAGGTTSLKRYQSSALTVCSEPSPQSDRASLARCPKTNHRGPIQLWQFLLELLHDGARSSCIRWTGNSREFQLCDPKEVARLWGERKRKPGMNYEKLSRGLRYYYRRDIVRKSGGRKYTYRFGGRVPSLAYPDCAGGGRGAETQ
# In short: as §1
# ELF3 = biological target: T5, ELF3 (Homo sapiens, UniProt P78545 1-371); conditions: protein: recombinant; tags: N-terminal GST; dsDNA, one strand shown
# T5 sequence: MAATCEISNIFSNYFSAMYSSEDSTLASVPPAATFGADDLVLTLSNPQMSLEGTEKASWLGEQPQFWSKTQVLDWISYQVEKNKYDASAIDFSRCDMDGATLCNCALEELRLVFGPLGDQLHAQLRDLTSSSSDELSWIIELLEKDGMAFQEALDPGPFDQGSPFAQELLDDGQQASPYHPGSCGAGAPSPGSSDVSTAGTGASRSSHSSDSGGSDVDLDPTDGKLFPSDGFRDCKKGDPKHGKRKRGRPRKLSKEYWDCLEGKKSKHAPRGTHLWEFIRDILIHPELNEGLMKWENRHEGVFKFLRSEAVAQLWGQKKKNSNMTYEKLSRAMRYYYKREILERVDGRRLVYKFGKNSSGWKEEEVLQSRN
# In short: as §1
# CRX = CRX (Homo sapiens, UniProt O43186 1-299); conditions: protein: recombinant; tags: N-terminal GST; dsDNA, one strand shown
# Chain of CRX (O43186 whole entry): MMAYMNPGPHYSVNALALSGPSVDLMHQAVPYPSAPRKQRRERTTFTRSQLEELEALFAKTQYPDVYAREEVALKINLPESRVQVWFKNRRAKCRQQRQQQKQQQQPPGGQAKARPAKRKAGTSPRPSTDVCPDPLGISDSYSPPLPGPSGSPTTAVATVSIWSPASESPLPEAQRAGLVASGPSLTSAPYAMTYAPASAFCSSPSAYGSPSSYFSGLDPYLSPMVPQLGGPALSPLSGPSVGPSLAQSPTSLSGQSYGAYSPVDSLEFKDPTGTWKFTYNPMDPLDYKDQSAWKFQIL
# In short: as §1
# ETV1 = ETV1 (Homo sapiens, UniProt P50549 1-477); conditions: protein: recombinant; tags: N-terminal GST; dsDNA, one strand shown
# Chain of ETV1 (P50549 whole entry): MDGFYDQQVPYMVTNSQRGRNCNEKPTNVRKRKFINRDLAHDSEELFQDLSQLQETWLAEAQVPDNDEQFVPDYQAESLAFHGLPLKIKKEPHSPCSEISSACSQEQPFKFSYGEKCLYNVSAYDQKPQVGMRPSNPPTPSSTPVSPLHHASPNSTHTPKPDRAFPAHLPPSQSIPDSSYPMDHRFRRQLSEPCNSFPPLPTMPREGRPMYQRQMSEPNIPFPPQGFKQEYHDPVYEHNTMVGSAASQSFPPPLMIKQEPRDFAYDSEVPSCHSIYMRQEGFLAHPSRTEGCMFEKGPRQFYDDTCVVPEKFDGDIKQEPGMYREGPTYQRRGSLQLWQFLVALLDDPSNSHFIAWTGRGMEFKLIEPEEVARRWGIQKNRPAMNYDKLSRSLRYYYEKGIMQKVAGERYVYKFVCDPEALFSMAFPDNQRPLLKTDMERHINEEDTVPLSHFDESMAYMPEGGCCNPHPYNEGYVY
# In short: as §1
# ERF = biological target: T6, ERF (Homo sapiens, UniProt P50548 1-548); conditions: protein: recombinant; tags: N-terminal GST; dsDNA, one strand shown
# T6 sequence: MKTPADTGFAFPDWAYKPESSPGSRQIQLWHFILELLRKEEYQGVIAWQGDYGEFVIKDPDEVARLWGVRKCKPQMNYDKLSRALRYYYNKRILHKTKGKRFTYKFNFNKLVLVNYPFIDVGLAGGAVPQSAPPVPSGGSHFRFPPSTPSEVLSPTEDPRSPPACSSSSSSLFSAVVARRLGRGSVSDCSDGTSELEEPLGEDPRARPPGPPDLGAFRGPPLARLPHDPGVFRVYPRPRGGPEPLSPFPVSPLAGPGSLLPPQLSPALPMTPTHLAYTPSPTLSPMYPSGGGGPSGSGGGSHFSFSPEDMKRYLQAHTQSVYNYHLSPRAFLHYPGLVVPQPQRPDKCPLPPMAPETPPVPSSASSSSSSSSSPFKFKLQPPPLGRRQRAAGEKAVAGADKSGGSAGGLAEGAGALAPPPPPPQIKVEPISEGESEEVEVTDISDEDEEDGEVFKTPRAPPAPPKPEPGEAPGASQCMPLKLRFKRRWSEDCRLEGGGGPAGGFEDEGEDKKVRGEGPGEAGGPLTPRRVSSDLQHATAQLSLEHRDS
# In short: as §1
# ETV3L = biological target: T7, ETV3L (Homo sapiens, UniProt Q6ZN32 1-361); conditions: protein: recombinant; tags: N-terminal GST; dsDNA, one strand shown
# T7 sequence: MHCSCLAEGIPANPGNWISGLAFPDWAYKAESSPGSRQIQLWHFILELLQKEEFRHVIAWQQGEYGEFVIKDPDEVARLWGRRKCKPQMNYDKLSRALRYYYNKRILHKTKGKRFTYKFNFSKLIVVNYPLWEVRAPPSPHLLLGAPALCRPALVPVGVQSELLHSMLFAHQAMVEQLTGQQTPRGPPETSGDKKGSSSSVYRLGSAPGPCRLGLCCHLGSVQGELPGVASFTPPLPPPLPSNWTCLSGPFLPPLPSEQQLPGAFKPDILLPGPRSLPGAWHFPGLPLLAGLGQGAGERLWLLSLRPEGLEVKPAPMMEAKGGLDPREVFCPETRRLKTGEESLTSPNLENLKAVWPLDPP
# In short: as §1
# ETS2 = biological target: T8, ETS2 (Homo sapiens, UniProt P15036 1-469); conditions: protein: recombinant; tags: N-terminal GST; dsDNA, one strand shown
# T8 sequence: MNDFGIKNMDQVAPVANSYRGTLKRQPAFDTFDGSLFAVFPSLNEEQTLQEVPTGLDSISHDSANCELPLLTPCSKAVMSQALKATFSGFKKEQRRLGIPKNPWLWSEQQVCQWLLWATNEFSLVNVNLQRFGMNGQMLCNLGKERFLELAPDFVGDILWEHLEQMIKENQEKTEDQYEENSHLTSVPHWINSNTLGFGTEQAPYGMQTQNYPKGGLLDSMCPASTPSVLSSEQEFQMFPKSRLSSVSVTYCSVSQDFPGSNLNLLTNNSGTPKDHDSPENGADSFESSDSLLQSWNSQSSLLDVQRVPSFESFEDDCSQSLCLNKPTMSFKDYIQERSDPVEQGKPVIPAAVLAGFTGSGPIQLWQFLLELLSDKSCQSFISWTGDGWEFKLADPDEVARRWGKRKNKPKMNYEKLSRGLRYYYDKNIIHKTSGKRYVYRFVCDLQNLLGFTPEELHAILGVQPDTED
# In short: as §1
# SPDEF = biological target: T9, SPDEF (Homo sapiens, UniProt O95238 1-335); conditions: protein: recombinant; tags: N-terminal GST; dsDNA, one strand shown
# T9 sequence: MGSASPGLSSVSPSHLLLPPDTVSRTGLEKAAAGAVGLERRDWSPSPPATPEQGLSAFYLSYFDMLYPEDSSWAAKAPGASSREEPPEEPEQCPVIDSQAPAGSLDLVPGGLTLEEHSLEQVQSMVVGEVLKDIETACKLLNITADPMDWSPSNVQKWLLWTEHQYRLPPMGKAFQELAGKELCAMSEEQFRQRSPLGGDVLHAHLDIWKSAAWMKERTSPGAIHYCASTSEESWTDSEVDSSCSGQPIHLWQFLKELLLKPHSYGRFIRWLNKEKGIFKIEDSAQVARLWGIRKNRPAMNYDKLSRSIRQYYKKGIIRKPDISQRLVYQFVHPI
# In short: as §1
# ETV7 = biological target: T10, ETV7 (Homo sapiens, UniProt Q9Y603 1-341); conditions: protein: recombinant; tags: N-terminal GST; dsDNA, one strand shown
# T10 sequence: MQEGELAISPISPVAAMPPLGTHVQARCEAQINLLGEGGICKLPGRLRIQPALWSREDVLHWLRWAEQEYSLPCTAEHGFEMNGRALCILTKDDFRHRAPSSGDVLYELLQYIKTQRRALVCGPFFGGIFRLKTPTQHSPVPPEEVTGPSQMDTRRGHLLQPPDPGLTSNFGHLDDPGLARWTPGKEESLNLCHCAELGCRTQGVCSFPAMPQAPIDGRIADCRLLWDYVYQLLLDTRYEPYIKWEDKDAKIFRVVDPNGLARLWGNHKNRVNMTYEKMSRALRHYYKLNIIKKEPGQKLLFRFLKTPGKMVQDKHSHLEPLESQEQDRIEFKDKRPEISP
# In short: as §1
# ELF5 = biological target: T11, ELF5 (Homo sapiens, UniProt Q9UKW6-2 1-255); conditions: protein: recombinant; tags: N-terminal GST; dsDNA, one strand shown
# T11 sequence: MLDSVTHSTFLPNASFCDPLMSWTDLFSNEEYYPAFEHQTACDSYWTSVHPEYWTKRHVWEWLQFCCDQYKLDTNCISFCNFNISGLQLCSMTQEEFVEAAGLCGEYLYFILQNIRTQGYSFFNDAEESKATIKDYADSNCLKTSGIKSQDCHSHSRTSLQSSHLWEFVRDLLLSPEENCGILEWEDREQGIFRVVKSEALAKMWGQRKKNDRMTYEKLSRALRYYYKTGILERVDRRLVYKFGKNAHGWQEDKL
# In short: as §1
# ETV3 = biological target: T12, ETV3 (Homo sapiens, UniProt P41162-2 1-143); conditions: protein: recombinant; tags: N-terminal GST; dsDNA, one strand shown
# T12 sequence: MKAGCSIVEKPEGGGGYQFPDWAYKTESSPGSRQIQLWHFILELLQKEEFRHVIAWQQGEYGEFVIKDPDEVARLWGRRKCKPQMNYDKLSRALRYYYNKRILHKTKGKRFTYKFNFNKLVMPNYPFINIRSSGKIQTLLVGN
# In short: as §1
# ETV6 = ETV6 (Homo sapiens, UniProt P41212 1-452); conditions: protein: recombinant; tags: N-terminal GST; dsDNA, one strand shown
# Chain of ETV6 (P41212 whole entry): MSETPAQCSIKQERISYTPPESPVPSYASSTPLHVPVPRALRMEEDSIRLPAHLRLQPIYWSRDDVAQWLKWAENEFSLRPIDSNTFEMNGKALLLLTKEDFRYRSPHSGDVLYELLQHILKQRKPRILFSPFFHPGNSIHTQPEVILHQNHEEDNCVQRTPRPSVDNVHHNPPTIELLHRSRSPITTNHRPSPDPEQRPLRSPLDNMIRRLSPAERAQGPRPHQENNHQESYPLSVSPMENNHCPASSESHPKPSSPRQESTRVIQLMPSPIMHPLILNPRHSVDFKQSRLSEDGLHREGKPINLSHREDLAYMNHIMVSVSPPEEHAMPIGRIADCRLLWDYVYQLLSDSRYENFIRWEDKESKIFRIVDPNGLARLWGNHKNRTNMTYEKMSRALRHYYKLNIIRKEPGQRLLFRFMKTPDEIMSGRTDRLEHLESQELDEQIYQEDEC
# In short: as §1
sequence,measurement,setting,value
TATAGC,binding signal,FEV,"1.19 fold enrichment (6-mer frequency, TF over GST control)"
same,binding signal,ETV5,"1.37 fold enrichment (6-mer frequency, TF over GST control)"
same,binding signal,HSF1,"1.17 fold enrichment (6-mer frequency, TF over GST control)"
same,binding signal,SPIC,"1.31 fold enrichment (6-mer frequency, TF over GST control)"
same,binding signal,ELF4,"1.15 fold enrichment (6-mer frequency, TF over GST control)"
same,binding signal,ELK4,"1.29 fold enrichment (6-mer frequency, TF over GST control)"
same,binding signal,ETV2,"1.13 fold enrichment (6-mer frequency, TF over GST control)"
same,binding signal,ELF3,"1.27 fold enrichment (6-mer frequency, TF over GST control)"
same,binding signal,CRX,"1.44 fold enrichment (6-mer frequency, TF over GST control)"
same,binding signal,ETV1,"1.13 fold enrichment (6-mer frequency, TF over GST control)"
same,binding signal,ERF,"1.24 fold enrichment (6-mer frequency, TF over GST control)"
same,binding signal,ETV3L,"1.25 fold enrichment (6-mer frequency, TF over GST control)"
same,binding signal,ETS2,"1.18 fold enrichment (6-mer frequency, TF over GST control)"
same,binding signal,SPDEF,"1.18 fold enrichment (6-mer frequency, TF over GST control)"
same,binding signal,ETV7,"1.19 fold enrichment (6-mer frequency, TF over GST control)"
same,binding signal,ELF5,"1.13 fold enrichment (6-mer frequency, TF over GST control)"
same,binding signal,ETV3,"1.2 fold enrichment (6-mer frequency, TF over GST control)"
same,binding signal,ETV6,"1.15 fold enrichment (6-mer frequency, TF over GST control)"
